High-throughput results deposited in PubChem by Broad Institute.
Many of the other results were omitted from the sample, so hits are more common in it than they were.
CD40 NFkB inh: CD40 pathway inhibition in BL2 cells. BL2 NF-kB luciferase reporter, CD40L-induced, 4 h. inhibition, % at 10 µM. hit rate 0.94% among 83,000. AID 1053188;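 active = mean inhibition of at least 50% with a set share of replicates also reaching that level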;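 also: 0% = neutral control wells and 100% = IKK inhibitor VII at 50 µM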
Starred values were filed as active, the others as inactive; ! = not active in a repeat; [ ] = another dose, or the depositor's remark.

SMILES	CD40 NFkB inh
CC(=O)Nc1ccc2c(c1)C(=O)N(C)C[C@@H](C)[C@H](CN(C)C(C)=O)O2	-3
C[C@H](NC(=O)C[C@H]1CC[C@@H]2[C@H](COc3ccc(NS(=O)(=O)c4ccc(Cl)cc4)cc3C(=O)N2C)O1)c1ccccc1	-10[25 µM]
COc1ccccc1-c1ccc(C2[C@H]3CNC[C@@H]2N3S(=O)(=O)c2ccccc2)cc1 (stereo not given in full)	-8
N#C[C@@H]1[C@H](c2ccccc2-c2ccccc2F)[C@H](CO)N1C(=O)C1CCOCC1	-2[25 µM]
COc1cccc(CNC(=O)[C@@H]2[C@@H](CO)[C@@H]3Cn4c(cccc4=O)[C@H]2N3C(=O)C2CCCCC2)c1	-6
C[C@H](NC(=O)N(C)C[C@H]1OCc2ccccc2-c2c(n(C)c3ccccc23)C(=O)N([C@@H](C)CO)C[C@@H]1C)c1ccccc1	9
O=C(NC1CCCCNC1=O)c1ccccc1 (stereo not given)	-11
COc1ccc2c3c([nH]c2c1)[C@@H](CO)N(C(=O)Nc1ccc(F)cc1)CC31CCN(C(=O)Cc2ccncc2)CC1	-9[25 µM]
CC1CCN(S(=O)(=O)c2ccc3c(c2)C(Cl)(Cl)C(=O)N3)CC1	53*
C[C@@H]1CN([C@@H](C)CO)C(=O)c2ccccc2-c2ccccc2CO[C@H]1CN(C)Cc1ccccc1C(F)(F)F	66*[25 µM]
Cc1ccc(S(=O)(=O)N[C@@H](Cc2ccccc2)C(=O)CCl)cc1	39*
COc1ccc(/C=N/Nc2ncccc2[N+](=O)[O-])c(OC)c1	68*
N#Cc1c(-c2ccco2)cc(-c2cccnc2)nc1N	2
O=C(NC[C@H]1[C@H](c2ccccc2)[C@@H](CO)N1C(=O)C1CCC1)NC1CCCC1	-8[25 µM]
CCc1cnc(N2[C@H](C#N)[C@H](c3ccc(C#CCC4CCCC4)cc3)[C@H]2CO)s1	5[25 µM]
Cc1ccccc1C(=O)N1CCC(C(=O)Nc2nccs2)CC1	-13
C[C@]12CCC3C(CC=C4C[C@@H](O)CC[C@@]43C)C1CCC2[C@]1(C)CCC(=O)O1 (stereo not given in full)	-7
CCOC(=O)c1[nH]c(=S)n(-c2ccccc2)c1C(=O)OCC	22
Cn1c(NCc2c(O)ccc3ccccc23)nc2ccccc21	-12
O=C(COC(=O)c1ccco1)Nc1ccc2c(c1)OCCO2	-65
COc1ccc(C(=O)/C=C/C(=O)N(CC(=O)NC2CCCCC2)Cc2ccccc2OC)c(O)c1	2
O=C(Nc1ncccc1O)c1ccc(OCC2CCCO2)cc1 (stereo not given)	39
O=C(CN1CCCC1)N1c2ccccc2C=Cc2ccccc21	11
O=C(c1ccc2c(c1)OCO2)N1C[C@@H]2N[C@H](C1)C2c1ccc(/C=C/c2ccccc2)cc1 (stereo not given in full)	14[25 µM]
O=C(C[C@@H]1CC[C@H]2[C@@H](COC[C@@H](O)CN2C(=O)Nc2ccc(F)cc2)O1)NC1CCC1	-15[25 µM]
SMILES	CD40 NFkB inh
C[C@@H]1CN([C@H](C)CO)C(=O)c2ccccc2-c2ccccc2CO[C@H]1CN(C)C(=O)Cc1ccccc1	9[25 µM]
CSc1nsc(SC)c1C(=O)O	4
O=C(Nc1cccc(-c2nc3ccccc3s2)c1)c1ccc2c(c1)OCO2	-37
CC(=O)[C@@]1(O)CC[C@H]2[C@@H]3C[C@H](C)C4=CC(=O)C=C[C@]4(C)[C@@]3(F)[C@@H](O)C[C@@]21C	23
C=C(CC)C(=O)c1ccc(OCC(=O)O)c(Cl)c1Cl	41*
N#C[C@@H]1[C@H](c2ccccc2C2=CCCCC2)[C@@H](CO)N1C(=O)Cc1ccncc1	3[25 µM]
COCC(=O)N1[C@H](C#N)[C@H](c2ccc(C3=CCCC3)cc2)[C@H]1CO	-22[25 µM]
CCCCCCCC[n+]1cccc2c3ccccc3ccc21	93*
N#C[C@@H]1[C@H](c2ccc(C#Cc3ccccc3F)cc2)[C@@H](CO)N1C(=O)c1cccnc1	78*[25 µM]
CCCNC(=O)C[C@@H]1CC[C@@H]2[C@H](COc3ccc(NC(=O)NCCC)cc3C(=O)N2C)O1	-2
COc1cccc(NC(=O)N2CC(=O)N3[C@H](C2)[C@H](c2ccc(C#CCC4CCCC4)cc2)[C@@H]3CO)c1	13[25 µM]
O=C(Nc1ccccc1F)N1CCCCN2[C@H](CO)[C@H](c3ccc(/C=C/c4ccccc4)cc3)[C@@H]2C1	14[25 µM]
Cc1noc(C)c1CSCC(=O)N(C)CC(=O)Nc1ccc(Cl)c(Cl)c1	-3
OC(COCCC12CC3CC(CC(C3)C1)C2)CN1CCCC1 (stereo not given)	11
COc1cccc2sc(N3CCN(C(=O)c4ccc([N+](=O)[O-])o4)CC3)nc12	76*
C[C@H]1CN([C@@H](C)CO)C(=O)c2ccccc2-c2ccccc2CO[C@@H]1CN(C)S(=O)(=O)c1ccc(F)cc1	-1
CCC(=O)N1[C@H](CO)[C@H](c2ccccc2)[C@H]1CN(CC1CCC1)S(C)(=O)=O	-9[25 µM]
O=C(C[C@H]1CC[C@@H]2[C@H](COC[C@H](O)CN2C(=O)c2ccc3c(c2)OCO3)O1)NCCN1CCCC1	9
O=C1NC2c3c(I)sc(I)c3C(=O)C2O1 (stereo not given)	101*
O=C(Nc1ccc(C(F)(F)F)cc1)Nc1ccc2c(c1)[C@H]1C[C@H](CC(=O)N3CCc4ccccc4C3)O[C@@H](CO)[C@H]1O2	6[25 µM]
C[C@H](CO)N1C[C@H](C)[C@@H](CN(C)S(=O)(=O)c2cn(C)cn2)OCc2ccccc2-c2ccccc2C1=O	-6[25 µM]
CO[C@H]1CN(C)C(=O)c2cc(NC(=O)c3cnccn3)ccc2OC[C@H](C)NC[C@H]1C	-4[25 µM]
COc1cccc(NC(=O)N2[C@@H]3CNC[C@H]2C3c2ccc(/C=C/c3ccccc3)cc2)c1 (stereo not given in full)	60*!
N#C[C@@H]1[C@H](c2ccccc2/C=C/c2ccccc2)[C@H](CO)N1S(=O)(=O)c1ccc(F)cc1	3[25 µM]
O=C(/C=C/c1ccccc1)COC(=O)c1ccccc1	-17
SMILES	CD40 NFkB inh
O=C(c1ccccc1)c1cc(-c2ccccc2)on1	73*
CO[C@@H]1CN(C)C(=O)c2ccc(NC(=O)C3CCCC3)cc2OC[C@@H](C)NC[C@H]1C	-1
O=C(NC1CC1)c1cccc(NC(=O)c2cn3ccccc3n2)c1	-90
CNC[C@H]1Oc2c(cccc2N(C)C)C(=O)N(C)C[C@@H]1C	-3
Cc1cc(S(=O)(=O)c2ccc(Cl)cc2)nc(S(=O)(=O)c2ccc(Cl)cc2)c1C#N	112*
O=C(c1cnccn1)N1CC(=O)N2[C@H](C1)[C@@H](c1ccc(-c3cccc(F)c3)cc1)[C@@H]2CO	-12[25 µM]
COc1ccc(C(=O)N(C)Cc2cnn(Cc3ccccc3)c2)cc1S(=O)(=O)N1CCOCC1	6
O=C(Cc1ccncc1)NCC[C@H]1CC[C@H](NS(=O)(=O)c2ccccc2Cl)[C@@H](CO)O1	-5[25 µM]
CN1c2ccc(Br)cc2[C@H]2[C@H](CCN2C(=O)c2ccc(F)cc2)[C@H]1CO	-12[25 µM]
